Source: PubChem BioAssay
pEC50: −log10 of the molar value. Where “and” joins values, the source holds several entries; their conditions need not be identical. Equal values may be shown once. Results filed as inconclusive are left out. For some of these results: Potency and affinity values are given separately. Calls of active or inactive are those of the source.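 The calls were made as follows, unless noted: active = at least 20% inhibition of 6-phosphogluconate dehydrogenase activity; inactive = the rest.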

Assays:
[1] = target: 6-phosphogluconate dehydrogenase, decarboxylating (Homo sapiens) (UniProt P52209); assay: inhibition of human phosphogluconate dehydrogenase – biochemical, recombinant enzyme, NADPH absorbance, primary screen (AID 1159550); conditions: recombinant 6PGD, NADPH absorbance 341 nm; at 10 µM; stronger effect = higher value
[2] = test system: Aerobactin synthetase IucA (Klebsiella pneumoniae hvKP1); assay: IucA enzyme inhibition, primary screen, biochemical, Spectrum library (AID 1346200; call rule not given here;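 also: 100% = wells without compound and 0% = wells lacking enzyme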); conditions: malachite green pyrophosphate, A620, at 8 µM, stronger effect = lower value
[3] = viability loss with induced miR-34 in A549 – imaging, A549 dox-inducible miR-34, nuclei and caspase counts, primary screen (AID 1347080;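 active = compounds whose cell count with miR-34 switched on is under 0.7 times the count with it off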); conditions: A549 miR-34 inducible, Hoechst nuclei count, 48 h
[4] = MELAS cybrid and Rieske KO viability enhancers – cell-based, MELAS cybrids, Rieske KO mouse fibroblasts, CellTiter-Glo, primary screen (AID 1508586;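 active = mean z-score across replicates of 1.96 or higher in either the MELAS or the Rieske mutant cell line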;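 also: z relative to plate mean and SD of compound and empty wells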); conditions: low glucose
[5] = target: Mitogen-activated protein kinase 7 (Homo sapiens) (UniProt Q13164); assay: Gal4-ERK5 driven luciferase induction – cell-based, HTS, primary screen (AID 1508626;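 active = luciferase signal above three times the same-plate solvent-only control wells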;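 also: luciferase driven by Gal4-ERK5 fusion binding five Gal4 sites before minimal TATA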); conditions: HeLa Gal4-ERK5 transactivation, 18 h, at 5 µM, stronger effect = higher value
[6] = galactose survival enhancers in mitochondrial complex I cybrids – cell-based, galactose medium, ATP luminescence, primary screen (AID 1645843;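 active = z-score of at least 1.8 in each of two replicates, scored against plate mean and spread of sample wells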;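 also: positive z means more ATP and so rescue of galactose-driven cybrid death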); conditions: complex I mutant cybrid cells, 72 h, stronger effect = higher value
[7] = P. berghei load reduction in hepatocytes – cell-based, HepG2, luciferase luminescence, HepG2 viability, primary screen (AID 624349; in the data active = parasite load remaining mostly below about 12%, no sharp cut-off; inactive = mostly above about 10%;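 also: 100% = mean of DMSO negative control wells on the same plate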); conditions: P. berghei liver stage in HepG2, luciferase luminescence, concentration not given here; parasite load remaining: stronger effect = lower value; viability: measured here: HepG2 viability without parasites
[8] = blockers of polyQ-driven CASP3 activation – cell-based (AID 1583); conditions: polyglutamine-induced caspase-3 activation, cell assay; stronger effect = higher value;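 tested at 10 µM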
[9] = yeast 75Q aggregation reduction – 75Q-TubU reporter (AID 1593); conditions: Yeast 75Q polyglutamine aggregation reporter
[10] = restoration of touch response, mutant HTT neurons – whole organism, C. elegans mechanosensory neurons, N-terminal huntingtin (AID 1599); conditions: C. elegans polyQ-huntingtin mechanosensory neurons, stronger effect = higher value
[11] = blockers of cytochrome c efflux from mitochondria – biochemical, purified mitochondria (AID 1603); conditions: stronger effect = lower value;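 also: mouse liver mitochondria challenged with calcium chloride; signal normalized to the plate average as 100%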
[12] = polyglutamine aggregate formation blockers (AID 1604); conditions: polyglutamine-induced protein aggregation inhibition assay; stronger effect = higher value; tested at 2.5 µM
[13] = glutamate transport activators, MN-1 cells, MN-1 cell line (AID 1612); conditions: MN-1 motor neuron cells, stronger effect = higher value;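 also: tested at 1 µM final; 0% = mean of DMSO vehicle wells on each plate; positive means more glutamate uptake than control and negative means less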
[14] = GFP-Q80 aggregate reduction, neuronal-like cells, cell-based, NGF-treated PC12, GFPQ80 (AID 1614); conditions: PC12 NGF-treated GFP-polyQ80 inclusion reduction;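 also: lower means fewer inclusions and 0 means no inclusions at all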
[15] = 75Q-TubH aggregate inhibition, S. cerevisiae, yeast (AID 1616); conditions: S. cerevisiae 75Q-TubH polyglutamine aggregation suppression; stronger effect = higher value
[16] = viability loss in pontine glioma line – cell-based, SU-DIPG-XVII, MIPE5.0, CellTiter-Glo, qHTS, dose response (AID 1347060; cut-off not given, nearly all actives have AC50 up to about 26 µM); conditions: CellTiter-Glo ATP luminescence
[17] = viability loss in pontine glioma line – cell-based, SU-DIPG-XIII, MIPE4.0, CellTiter-Glo, qHTS, dose response (AID 1347061; cut-off not given, nearly all actives have AC50 up to about 37 µM;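 also: cells exposed to compound for 48 hours before readout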); conditions: CellTiter-Glo ATP luminescence
[18] = viability loss in pontine glioma line – cell-based, JHH-DIPG-1, MIPE4.0, CellTiter-Glo, qHTS, dose response (AID 1347062; cut-off not given, nearly all actives have AC50 up to about 27 µM); conditions: JHH-DIPG-1 viability, CellTiter-Glo ATP luminescence
[19] = viability loss in pontine glioma line – cell-based, SU-DIPG-IV, MIPE4.0, CellTiter-Glo, qHTS, dose response (AID 1347063; cut-off not given, nearly all actives have AC50 up to about 30 µM;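 also: compound exposure lasted 48 hours before the viability readout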); conditions: CellTiter-Glo ATP luminescence
[20] = viability loss in pontine glioma line – cell-based, SU-DIPG-XIII, MIPE5.0, CellTiter-Glo, qHTS, dose response (AID 1347064; cut-off not given, nearly all actives have AC50 up to about 23 µM); conditions: CellTiter-Glo ATP luminescence
[21] = viability loss in pontine glioma line – cell-based, SU-DIPG-XXV, MIPE5.0, CellTiter-Glo, qHTS, dose response (AID 1347065; cut-off not given, nearly all actives have AC50 up to about 26 µM;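 also: cells exposed to compound for 48 hours before ATP readout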); conditions: CellTiter-Glo ATP luminescence
[22] = growth inhibition of DIPG cells – cell-based, MIPE4.0 library, CellTiter-Glo luminescence, qHTS (AID 1347066; cut-off not given, nearly all actives have AC50 up to about 30 µM;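 also: cells exposed to compound for 48 hours before readout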); conditions: SU-DIPG-VI viability, CellTiter-Glo ATP luminescence
[23] = JHH-DIPG-1 glioma cell viability, MIPE5.0 library, CellTiter-Glo luminescence, qHTS (AID 1347067; cut-off not given, nearly all actives have AC50 up to about 26 µM;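 also: cells exposed to compound for 48 hours before readout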); conditions: JHH-DIPG-1 glioma viability, CellTiter-Glo ATP luminescence
[24] = growth inhibition of DIPG cells – cell-based, MIPE5.0 library, qHTS (AID 1347068; cut-off not given, nearly all actives have IC50 up to about 30 µM); conditions: SU-DIPG-XXV viability
[25] = target: NAD(+) hydrolase SARM1 (Homo sapiens) (UniProt Q6SZW1); assay: blocking NAD cleavage by SARM1 SAM-TIR – cell lysate, NAD-Glo luminescence (AID 1508614;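 active = compound whose remaining NAD level is above about 45 nM, limit read from the data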;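 also: higher remaining NAD means stronger inhibition of SARM1 NADase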); conditions: SAM-TIR HEK293T lysate NADase, at 1 µM, stronger effect = higher value
[26] = target: Huntingtin (Homo sapiens) (UniProt P42858); assay: mutant huntingtin aggregation blockers – QA1, dose response (AID 1584); conditions: in vitro mutant huntingtin aggregation assay; confirmation test; at 10 µM; stronger effect = lower value
[27] = blockers of biotin-polyQ monomer incorporation into aggregates – biochemical, solid-phase synthetic aggregates, QA3 (AID 1585; call rule not given here); conditions: polyQ aggregate elongation; EC50: measured here: elongation inhibition potency; inhibition: at 100 µM, stronger effect = higher value
[28] = measured here: relative caspase fold change +Dox/-Dox
[29] = measured here: total cells with miR-34 induction, stronger effect = lower value
[30] = measured here: total cells without miR-34 induction
[31] = MELAS cybrid survival, CellTiter-Glo 48 h, stronger effect = higher value
[32] = Rieske KO mouse fibroblast survival, CellTiter-Glo 72 h

Sequence of 6-phosphogluconate dehydrogenase, decarboxylating (Homo sapiens) (P52209 whole entry, looked up): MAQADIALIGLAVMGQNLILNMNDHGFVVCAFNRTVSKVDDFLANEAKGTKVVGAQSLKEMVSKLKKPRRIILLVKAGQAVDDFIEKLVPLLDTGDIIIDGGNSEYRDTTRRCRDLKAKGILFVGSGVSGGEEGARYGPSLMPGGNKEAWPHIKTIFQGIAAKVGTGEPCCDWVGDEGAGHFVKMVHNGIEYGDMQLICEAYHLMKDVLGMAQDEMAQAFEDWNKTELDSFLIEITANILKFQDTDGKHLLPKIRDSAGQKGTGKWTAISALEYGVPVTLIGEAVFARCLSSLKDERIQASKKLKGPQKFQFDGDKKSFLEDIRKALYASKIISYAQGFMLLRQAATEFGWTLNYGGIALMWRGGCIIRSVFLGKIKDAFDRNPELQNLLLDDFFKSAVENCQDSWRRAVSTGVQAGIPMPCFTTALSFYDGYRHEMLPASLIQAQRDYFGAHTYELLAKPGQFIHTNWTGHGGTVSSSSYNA
Sequence of Mitogen-activated protein kinase 7 (Homo sapiens) (Q13164 whole entry, looked up, the tested form may be a part): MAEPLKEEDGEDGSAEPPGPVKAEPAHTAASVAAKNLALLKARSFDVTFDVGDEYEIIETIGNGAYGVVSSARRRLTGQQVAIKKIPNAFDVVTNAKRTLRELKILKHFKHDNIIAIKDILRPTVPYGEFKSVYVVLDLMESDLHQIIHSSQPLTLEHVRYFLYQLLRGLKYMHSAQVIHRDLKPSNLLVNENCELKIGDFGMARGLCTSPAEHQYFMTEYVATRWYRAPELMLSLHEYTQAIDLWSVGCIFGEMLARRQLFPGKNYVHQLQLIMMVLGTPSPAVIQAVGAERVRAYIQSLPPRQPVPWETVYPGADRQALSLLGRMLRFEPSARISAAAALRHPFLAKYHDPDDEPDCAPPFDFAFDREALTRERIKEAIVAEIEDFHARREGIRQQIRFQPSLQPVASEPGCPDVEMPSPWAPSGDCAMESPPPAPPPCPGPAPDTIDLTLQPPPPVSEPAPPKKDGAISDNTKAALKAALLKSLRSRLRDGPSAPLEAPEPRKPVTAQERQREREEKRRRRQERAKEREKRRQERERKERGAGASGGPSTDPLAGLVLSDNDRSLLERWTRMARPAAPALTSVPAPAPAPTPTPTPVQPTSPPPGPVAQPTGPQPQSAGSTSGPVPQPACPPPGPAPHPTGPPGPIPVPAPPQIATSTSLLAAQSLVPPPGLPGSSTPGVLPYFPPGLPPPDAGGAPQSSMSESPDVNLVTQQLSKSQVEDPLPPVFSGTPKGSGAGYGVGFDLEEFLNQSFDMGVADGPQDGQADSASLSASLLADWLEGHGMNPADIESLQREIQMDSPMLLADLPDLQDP
Sequence of Huntingtin (Homo sapiens) (P42858 whole entry, looked up): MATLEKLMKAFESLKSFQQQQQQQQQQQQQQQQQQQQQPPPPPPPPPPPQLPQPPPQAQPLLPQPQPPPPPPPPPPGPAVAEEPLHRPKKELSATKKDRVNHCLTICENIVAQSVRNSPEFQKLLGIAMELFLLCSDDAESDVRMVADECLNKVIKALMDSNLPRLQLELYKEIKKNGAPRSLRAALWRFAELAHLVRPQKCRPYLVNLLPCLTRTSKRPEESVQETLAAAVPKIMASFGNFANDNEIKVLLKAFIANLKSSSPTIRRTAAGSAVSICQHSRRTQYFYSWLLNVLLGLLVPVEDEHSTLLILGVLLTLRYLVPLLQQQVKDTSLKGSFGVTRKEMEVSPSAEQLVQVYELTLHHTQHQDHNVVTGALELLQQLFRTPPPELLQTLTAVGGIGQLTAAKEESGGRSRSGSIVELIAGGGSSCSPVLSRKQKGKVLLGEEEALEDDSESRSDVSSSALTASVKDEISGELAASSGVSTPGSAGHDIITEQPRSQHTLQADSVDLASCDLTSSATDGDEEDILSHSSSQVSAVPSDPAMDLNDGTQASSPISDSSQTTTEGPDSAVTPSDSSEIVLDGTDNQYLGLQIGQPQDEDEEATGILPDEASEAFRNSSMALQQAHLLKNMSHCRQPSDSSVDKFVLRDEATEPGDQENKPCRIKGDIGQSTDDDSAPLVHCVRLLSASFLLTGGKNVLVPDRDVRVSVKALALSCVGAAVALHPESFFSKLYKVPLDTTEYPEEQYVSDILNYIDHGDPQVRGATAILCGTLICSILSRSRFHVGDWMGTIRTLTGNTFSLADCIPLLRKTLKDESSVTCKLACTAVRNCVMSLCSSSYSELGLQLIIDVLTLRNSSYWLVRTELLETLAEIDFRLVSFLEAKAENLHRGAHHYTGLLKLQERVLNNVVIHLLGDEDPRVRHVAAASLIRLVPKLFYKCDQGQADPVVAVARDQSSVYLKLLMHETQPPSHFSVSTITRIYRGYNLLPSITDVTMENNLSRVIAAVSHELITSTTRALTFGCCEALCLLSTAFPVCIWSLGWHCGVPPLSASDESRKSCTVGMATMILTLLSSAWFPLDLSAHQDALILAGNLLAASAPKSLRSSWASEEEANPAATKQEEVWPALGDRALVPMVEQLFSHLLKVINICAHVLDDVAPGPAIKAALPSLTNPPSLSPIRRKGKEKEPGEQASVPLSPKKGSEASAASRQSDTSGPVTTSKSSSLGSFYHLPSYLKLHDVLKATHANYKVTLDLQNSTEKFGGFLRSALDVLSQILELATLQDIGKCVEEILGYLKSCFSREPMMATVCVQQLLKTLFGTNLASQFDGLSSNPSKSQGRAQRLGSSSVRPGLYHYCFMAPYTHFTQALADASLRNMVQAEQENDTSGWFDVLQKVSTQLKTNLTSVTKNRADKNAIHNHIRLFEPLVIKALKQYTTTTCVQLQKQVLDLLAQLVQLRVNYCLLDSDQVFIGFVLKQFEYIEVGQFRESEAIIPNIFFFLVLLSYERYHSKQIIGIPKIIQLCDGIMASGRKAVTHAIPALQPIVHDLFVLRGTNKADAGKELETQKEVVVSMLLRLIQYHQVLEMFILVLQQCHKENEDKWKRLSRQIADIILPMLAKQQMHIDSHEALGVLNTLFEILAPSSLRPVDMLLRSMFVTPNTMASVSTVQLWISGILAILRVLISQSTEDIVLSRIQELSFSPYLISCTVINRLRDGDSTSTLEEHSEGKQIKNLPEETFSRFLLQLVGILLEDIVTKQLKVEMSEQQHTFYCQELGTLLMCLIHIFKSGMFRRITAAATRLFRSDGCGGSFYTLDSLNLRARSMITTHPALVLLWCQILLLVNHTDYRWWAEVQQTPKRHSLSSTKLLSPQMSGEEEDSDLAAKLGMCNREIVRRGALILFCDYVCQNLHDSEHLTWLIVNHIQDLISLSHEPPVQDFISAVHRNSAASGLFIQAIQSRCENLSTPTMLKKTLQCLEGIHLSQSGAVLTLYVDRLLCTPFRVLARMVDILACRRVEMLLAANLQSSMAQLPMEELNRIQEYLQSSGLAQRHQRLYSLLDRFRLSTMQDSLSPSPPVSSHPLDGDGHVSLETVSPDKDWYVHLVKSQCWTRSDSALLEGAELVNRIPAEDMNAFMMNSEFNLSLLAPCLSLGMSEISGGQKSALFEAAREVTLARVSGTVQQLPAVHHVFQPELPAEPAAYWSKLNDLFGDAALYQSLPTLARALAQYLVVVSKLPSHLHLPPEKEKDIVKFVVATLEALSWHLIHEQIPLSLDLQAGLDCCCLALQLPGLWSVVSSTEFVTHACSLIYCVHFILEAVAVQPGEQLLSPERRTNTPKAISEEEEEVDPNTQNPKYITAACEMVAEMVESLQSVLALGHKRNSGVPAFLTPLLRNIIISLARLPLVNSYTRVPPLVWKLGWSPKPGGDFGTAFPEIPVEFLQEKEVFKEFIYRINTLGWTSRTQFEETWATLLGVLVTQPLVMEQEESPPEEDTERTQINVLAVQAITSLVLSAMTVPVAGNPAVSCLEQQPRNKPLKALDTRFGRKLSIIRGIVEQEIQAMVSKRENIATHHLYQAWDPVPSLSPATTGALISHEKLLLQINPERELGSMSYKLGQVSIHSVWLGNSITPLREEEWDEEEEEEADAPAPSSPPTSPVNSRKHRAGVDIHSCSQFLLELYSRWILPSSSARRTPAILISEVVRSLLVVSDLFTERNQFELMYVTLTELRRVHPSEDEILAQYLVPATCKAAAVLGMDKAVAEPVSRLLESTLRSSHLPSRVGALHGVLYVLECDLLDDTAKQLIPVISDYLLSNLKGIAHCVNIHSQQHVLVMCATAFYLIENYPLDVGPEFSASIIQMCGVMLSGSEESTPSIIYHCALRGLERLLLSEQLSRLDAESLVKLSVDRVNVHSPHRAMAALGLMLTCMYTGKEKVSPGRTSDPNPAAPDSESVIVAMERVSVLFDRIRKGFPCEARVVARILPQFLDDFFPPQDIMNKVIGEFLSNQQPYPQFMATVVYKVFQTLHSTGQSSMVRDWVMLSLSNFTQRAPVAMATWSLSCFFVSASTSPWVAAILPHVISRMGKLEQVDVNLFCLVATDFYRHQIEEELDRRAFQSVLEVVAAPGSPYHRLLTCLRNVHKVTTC

Compound: CCNc1nc(Cl)nc(NC(C)C)n1
- inhibition [1]: 7.64% (inactive)
- activity remaining [2]: 97.8% (inactive)
- fold change ([3]; stronger effect = lower value): 0.888 (inactive)
- fold change [3, 28]: 0.465
- cell count [3, 29]: 8110
- cell count [3, 30]: 9140
- z-score [4, 31]: 3.44 (active)
- z-score [4, 32]: -0.553
- luciferase signal [5]: 36 AU (inactive)
- z-score [6]: 0.59 (inactive)

Compound: NNCc1ccccc1
- parasite load remaining [7]: 106% (inactive)
- viability [7]: 91.4%
- inhibition [1]: 9.93% (inactive)
- activity remaining [2]: 105% (inactive)

Compound: CCCC(C)C1(CC)C(=O)NC(=O)NC1=O (configuration not stated)
- inhibition [8]: 8.8%
- score [9]: 1.08
- rescue above control [10]: -0.14
- cytochrome c release ratio [11]: 0.79
- inhibition of aggregation [12]: -14.3%
- glutamate uptake change [13]: 8.51%
- inclusion score [14]: 2
- aggregation suppression score [15]: 0.96
- parasite load remaining [7]: 22.1% (inactive)
- viability [7]: 103%
- inhibition [1]: -1.31% (inactive)
- activity remaining [2]: 95.4% (inactive)
- fold change ([3]; stronger effect = lower value): 0.918 (inactive)
- fold change [3, 28]: 2.52
- cell count [3, 29]: 11200
- cell count [3, 30]: 12200
- z-score [4, 31]: 0.13 (inactive)
- z-score [4, 32]: -0.121
- luciferase signal [5]: 60 AU (inactive)

Compound: CC(C)C[C@H](CN)CC(=O)O
- inhibition [1]: 9.49% (inactive)
- outcome [16]: inactive
- outcome [17]: inactive
- outcome [18]: inactive
- outcome [19]: inactive
- outcome [20]: inactive
- outcome [21]: inactive
- outcome [22]: inactive
- outcome [23]: inactive
- outcome [24]: inactive
- z-score [4, 31]: -0.0671 (inactive)
- z-score [4, 32]: 0.159
- remaining NAD [25]: 10 nM (inactive)

Compound: COc1cc([C@@H]2c3cc4c(cc3[C@H](OC(C)=O)[C@H]3COC(=O)[C@@H]23)OCO4)cc(OC)c1OC
- inhibition [1]: -3.31% (inactive)
- activity remaining [2]: 96.2% (inactive)
- luciferase signal [5]: 64 AU (inactive)

Compound: COc1cc([C@@H]2c3cc4c(cc3[C@H](OC(C)=O)[C@H]3COC(=O)[C@H]23)OCO4)cc(OC)c1OC
- inhibition [1]: -6.91% (inactive)
- activity remaining [2]: 112% (inactive)
- luciferase signal [5]: 244 AU (active)

Compound: Cc1cc2c(C(C)C)c(O)c(O)c(C=O)c2c(O)c1-c1c(C)cc2c(C(C)C)c(O)c(O)c(C=O)c2c1O
- inhibition [8]: 60.9%
- aggregation ratio [26]: 0.119
- pEC50 [27]: 4.24
- inhibition [27]: 68% (active)
- score [9]: 1.78
- rescue above control [10]: 0
- cytochrome c release ratio [11]: 0.19
- inhibition of aggregation [12]: 19.1%
- glutamate uptake change [13]: -53.4%
- inclusion score [14]: 0
- aggregation suppression score [15]: 0.368
- inhibition [1]: 14.1% (inactive) and -10.8% (inactive)
- activity remaining [2]: 96.1% (inactive) and 125% (inactive)
- z-score [4, 31]: -0.449 (inactive) and -0.0386 (inactive)
- z-score [4, 32]: -0.0272 and 0.0258
